40 molecules from PubChem BioAssay (NCATS) can be followed below.

Results filed as inconclusive are left out. Entries that show only a call come without a potency. Activity calls are given as the source filed them. Calls come from the whole dose curve; as a rule, active = well fitted inhibition curve with a large enough effect; inconclusive = small, poorly fitted or top-dose-only effect; inactive = flat fitted curve, though single readings scatter.
Potency is the fitted concentration of half-maximal effect.

The test system of the experiment is MCC-26. Kind of experiment: qHTS assay to identify novel small-molecules to repurpose for Merkel cell carcinoma treatment (AID 1296009). Note: nearly all actives have a fitted effect of over 60% in size. The settings on record: MCC and control cell lines, CellTiter-Glo viability, 72 h; series mostly up to 46 µM. The text has this:
MCC is a rare and aggressive neuroendocrine skin cancer with limited treatment options. Approximately 80% of MCCs have the Merkel cell polyomavirus (MCPyV) DNA integrated into the host genome (virus-positive: VP-MCC) and viral oncogenes drive oncogenesis. The remaining MCCs are virus-negative (VN-MCC) and are caused by UV mutagenesis. To identify novel treatments for VP-MCC and/or VN-MCC we screened three VP-MCC cell lines (WAGA, MKL-1, MKL-2), three VN-MCC cell lines (MCC-13, MCC-26, UISO), and four immortalized, non-transformed control cell lines (HaCaT, HEK293T, CRL7250, NIH-3T3) against ~2,400 compounds in the NCGC Pharmaceutical Collection (NPC) and ~1,900 compounds in the Mechanism Interrogation PlatE (MiPE). Using cell viability as a readout (CellTiter-Glo assay) we found both overlapping and distinct drugs that can be repurposed for the treatment of VP-MCC and VN-MCC.
A high-throughput screen was conducted in 1536-well white flat bottom plates (Corning) on a Kalypsys robotic system. Cell lines WAGA, MKL-1, MKL-2, MCC-13, MCC-26, UISO, HaCaT, HEK293T, CRL7250, and NIH-3T3 were screened against 2 small molecule annotated drug libraries NPC and MIPE in dose response (8 and 11 pt. respectively) measuring cell viability after 72 hours of incubation. […] A 1,536 pintool (Kalypsys) was used to transfer 23 nL of compound in DMSO to the 1,536-well assay plates. After 72 hr incubation at 37 degree celsius, 2.5 uL of CellTiter-Glo (Promega) was dispensed into each well using a BiorapTR. Plates were incubated at room temperature for 10 min, transferred to a ViewLux (PerkinElmer) and the luminescence was recorded using an exposure time of 2 seconds. Relative luminescence units (RLUs) were normalized to in-plate controls (no cells as a positive (cytotoxicity) control, DMSO as negative control) and the normalized data was processed using NCATS in-house software.
With `COC1(CS(=O)c2ccccc2)CCN(CCc2c[nH]c3ccc(F)cc23)CC1` (stereo not given), the Potency result is “inactive”. For `NCC1(CC(=O)O)CCCCC1`, the Potency result was “inactive”. To `C=CCN1CC[C@]23c4c5ccc(O)c4O[C@H]2C(=O)CC[C@@]3(O)[C@H]1C5` belongs “inactive”; to `CC(=O)Nc1cc([As](=O)(O)O)ccc1O`, “inactive”; to `Oc1ccc(Cl)cc1Cc1ccccc1`, “inactive”.

In the case of `O=C(NC(O)C(Cl)(Cl)Cl)NC(O)C(Cl)(Cl)Cl` (stereo not given), the Potency result was “inactive”. In the case of `Cc1ccc(S(=O)(=O)N[C@@H](CCCCN)C(=O)CCl)cc1`, the Potency result is “inactive”. `c1ccc2c(c1)Nc1ccccc1S2`: the Potency result is “inactive”. For `NCCc1cc(O)c(O)cc1O`, the Potency entry is “inactive”. As to `O=C1CC[C@@]2(O)[C@H]3Cc4ccc(O)c5c4[C@@]2(CCN3CC2CC2)[C@H]1O5`, the Potency entry is “inactive”.

As to `CCN(C(C)=O)c1cccc(-c2ccnc3c(C#N)cnn23)c1`, the Potency result was “inactive”.

As for `CN1C[C@H](CNC(=O)OCc2ccccc2)C[C@@H]2c3cccc4c3c(cn4C)C[C@H]21`, the Potency result is “inactive”. To `CC(C)NCC(O)c1ccccc1Cl` (stereo not given) belongs “inactive”; to `O=C1NCN(c2ccccc2)C12CCN(CC1COc3ccccc3O1)CC2` (stereo not given), “inactive”; to `C[C@@H]1[C@@H](CC(C[C@H]2O[C@@H]3O[C@]4(C)CC[C@@H]5[C@H](C)CC[C@@H]([C@H]2C)[C@@]35OO4)C[S+](=O)([O-])c2ccc(COC(=O)N(C)C)cc2)O[C@@H]2O[C@]3(C)CC[C@H]4[C@H](C)CC[C@@H]1[C@@]24OO3` (stereo not given in full), “inactive”. Turning to `CCN(CC)CCN1C(=O)CN=C(c2ccccc2F)c2cc(Cl)ccc21`, the Potency entry is “inactive”. To `C[C@]12C/C(=C/O)C(=O)C[C@@H]1CC[C@@H]1[C@@H]2CC[C@@]2(C)[C@H]1CC[C@]2(C)O` belongs “inactive”; to `Cn1c(CCCC(=O)O)nc2cc(N(CCCl)CCCl)ccc21`, “inactive”. As to `C[C@]12CCC(=O)C(O)=C1CC[C@@H]1[C@@H]2CC[C@]2(C)C(=O)CC[C@@H]12`, the Potency entry is “inactive”.

Regarding `CC(C)(C)NCC(O)c1cc(Cl)c(N)c(Cl)c1` (stereo not given), the Potency result is “inactive”. In the case of `Cc1ccc(-c2nc3ccc(C)cn3c2CC(=O)N(C)C)cc1`, the Potency result is “inactive”. `CCN(CC)C(=O)N[C@@H]1C=C2c3cccc4[nH]cc(c34)C[C@@H]2N(C)C1`: the Potency entry was “inactive”. Consider `OCCOc1ccccc1`, for which the Potency entry is “inactive”. In the case of `C[C@H]1O[C@@H](O[C@H]2[C@@H](O)C[C@H](O[C@H]3[C@@H](O)C[C@H](O[C@H]4CC[C@@]5(C)[C@H](CC[C@@H]6[C@@H]5CC[C@]5(C)[C@@H](C7=CC(=O)OC7)CC[C@]65O)C4)O[C@@H]3C)O[C@@H]2C)C[C@H](O)[C@@H]1O`, the Potency is 0.0422 µM (active).

Turning to `Clc1ccc(CCC(Cn2ccnc2)Sc2c(Cl)cccc2Cl)cc1` (stereo not given), the Potency result was “inactive”. Regarding `CCCC(C)(COC(N)=O)COC(=O)NC(C)C` (stereo not given), the Potency result was “inactive”. For the molecule `CC(=O)[C@H]1CC[C@H]2[C@@H]3CC[C@H]4C[C@H](O)CC[C@]4(C)[C@H]3C(=O)C[C@]12C`, the Potency result is “inactive”. As for `COC[C@@H](NC(C)=O)C(=O)NCc1ccccc1`, the Potency entry was “inactive”. In the case of `COc1ccc2c(c1OC)CN1CCc3cc4c(cc3C1C2)OCO4` (stereo not given), the Potency entry was “inactive”. In the case of `C=C1C[C@@H]2[C@H](CC[C@]3(C)C(=O)CC[C@@H]23)[C@@]2(C)C=CC(=O)C=C12` it was “inactive”. With `C[C@@H]1O[C@@H](O[C@H]2C[C@@H](O)[C@]3(CO)[C@H]4[C@H](O)C[C@]5(C)[C@@H](C6=CC(=O)OC6)CC[C@]5(O)[C@@H]4CC[C@]3(O)C2)[C@H](O)[C@H](O)[C@H]1O`, the Potency was 0.235 µM (active). With `CC[N+](CC)(CC)CC`, the Potency entry was “inactive”. For `COc1ccc(C(CN(C)C)C2(O)CCCCC2)cc1` (stereo not given), the Potency result is “inactive”. For the molecule `CNCC(O)c1ccc(O)cc1` (stereo not given), the Potency entry was “inactive”.

Turning to `COc1ccc(C(=O)c2c(C)n(CCN3CCOCC3)c3ccccc23)cc1`, the Potency result was “inactive”. As to `NCC(O)c1ccc(O)cc1` (stereo not given), the Potency result is “inactive”. For the molecule `O=P1(NCCCl)OCCCN1CCCl` (stereo not given), the Potency result is “inactive”. As to `CC(C)=CCOc1c2occc2cc2ccc(=O)oc12`, the Potency entry was “inactive”. In the case of `Cn1cc(C2=C(c3cn(C4CCN(Cc5ccccn5)CC4)c4ccccc34)C(=O)NC2=O)c2ccccc21` it was “inactive”; in that of `CC(CCc1ccccc1)NC(C)C(O)c1ccc(O)cc1` (stereo not given), “inactive”.
